Assay [1] is described as follows: NCI Yeast Anticancer Drug Screen. Data for the rad50 strain (AID 155).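 Note: 0% = growth of vehicle-only cultures of the same strain.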 As to conditions: S. cerevisiae rad50 strain growth inhibition; at 50.0 µM; stronger effect = higher value. A digest of the protocol:
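Vehicle-treated cultures provide the reference for the growth inhibition reported for compound-exposed, repair-deficient yeast.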

The nature of assay [2]: NCI Yeast Anticancer Drug Screen. Data for the mec2-1 strain (AID 157). As to conditions: S. cerevisiae mec2-1 strain, at 50.0 µM, stronger effect = higher value. A digest of the protocol:
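Each compound was tested on mec2-1 yeast, a strain altered in DNA damage repair or cell cycle control. Growth inhibition is reported relative to vehicle.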

The nature of assay [3]: NCI Yeast Anticancer Drug Screen. Data for the sgs1 mgt1 strain (AID 161).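 Note: 0% = growth of cultures given vehicle only.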 As to conditions: S. cerevisiae sgs1 mgt1 strain, at 50.0 µM, stronger effect = higher value. The procedure, abridged:
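Inhibition of yeast growth, normalised to vehicle-treated controls, is reported for a strain bearing genetic alterations in DNA damage repair.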

A short description of assay [4]: NCI Yeast Anticancer Drug Screen. Data for the cln2 rad14 strain (AID 165).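 Note: 0% = growth equal to vehicle treated cultures.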 As to conditions: S. cerevisiae cln2 rad14 strain, at 50.0 µM, stronger effect = higher value. A digest of the protocol:
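Test compounds were added to cln2 rad14 yeast cultures; inhibition of growth was then determined by comparison with vehicle treatment.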

Assay [5] is described as follows: NCI Yeast Anticancer Drug Screen. Data for the bub3 strain (AID 167). As to conditions: S. cerevisiae bub3 mutant strain, at 50.0 µM, stronger effect = higher value. The procedure, abridged:
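Mutant yeast screening strain plus compound; vehicle-treated cultures serve as the 0% inhibition reference.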

Assay [6] is described as follows: NCI Yeast Anticancer Drug Screen. Data for the mlh1 rad18 strain (AID 175). As to conditions: S. cerevisiae mlh1 rad18 strain growth inhibition; at 50.0 µM; stronger effect = higher value. The procedure, abridged:
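Inhibition values reflect reduced growth of mutant yeast versus vehicle-treated controls following compound exposure; the mutations affect DNA damage repair.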

The structures appear in SMILES notation. About 79,000 compounds went through this panel and 15% of them were active in at least one assay; those are over-represented in the sample as a whole. Values without a mark were called inactive. Activity calls are given as the source filed them. Cut-off read from the data, not from the text of the source: active = growth inhibition above about 70%; inactive = the rest.

In the case of `N#CC(C#N)=Cc1ccccc1C(=O)O`, the growth inhibition in assay [1] was 14.9%; in assay [2], 11.3%; in assay [3], -12.3%; in assay [4], 14.7%; in assay [5], 7.15%; in assay [6], -4.1%.
As for `CC(C)C(Br)C(=O)O` (stereo unspecified), the growth inhibition was -6.85% in assay [1]; -16.6% in assay [2]; -21.1% in assay [3]; -41.5% in assay [4]; -9.5% in assay [5]; 2.1% in assay [6].
For the compound `O=C(COc1ccc(Cl)cc1)Nc1ccc(Cl)cc1C(=O)c1ccccc1`, the growth inhibition in assay [1] is -15.8%; in assay [2], -8.9%; in assay [3], 17.3%; in assay [4], 18.8%; in assay [5], 1.1%; in assay [6], -18.4%.
On to `O=C(CN1C(=O)c2ccccc2C1=O)OCCNCCCl`, for which the growth inhibition is 98.2% (active) in assay [1]; 96.5% (active) in assay [2]; 98.1% (active) in assay [3]; 95.9% (active) in assay [4]; 97.4% (active) in assay [5]; 98.5% (active) in assay [6].
With `C[C@]12CC[C@H]3[C@@H](CCC4=C(Br)C(=O)CC[C@@H]43)[C@@H]1CC[C@@H]2O`, the growth inhibition in assay [1] is 9.5%; in assay [2], 2.3%; in assay [3] it was 10.6%; in assay [4] it was -19.6%; in assay [5] it was 2.5%; in assay [6] it was 19.1%.
In the case of `S=C=Nc1cccc2ccccc12`, the growth inhibition in assay [1] is -13.7%; in assay [2] it was -11.8%; in assay [3] it was -10.1%; in assay [4], 17.5%; in assay [5], -6.45%; in assay [6], -6.1%.
As to `N#C[CH2][Sn]([c]1ccccc1)([c]1ccccc1)[c]1ccccc1`, the growth inhibition in assay [1] was 98.8% (active); in assay [2] it was 98.8% (active); in assay [3], 99% (active); in assay [4], 98% (active); in assay [5] it was 98.5% (active); in assay [6], 98.9% (active).
Take `CC(C)C(C)(O)C#N` (stereo unspecified): the growth inhibition in assay [1] was 2.2%; in assay [2], -2.1%; in assay [3], 2.6%; in assay [4], -23.4%; in assay [5] it was 2.9%; in assay [6], 17.9%.
As for `NC(=O)CCC(N)C(=O)O.[Cl-].[Cl-].[Cl-].[Cl-].[Pt+2]` (stereo unspecified), the growth inhibition in assay [1] was -1.4%; in assay [2], -3.35%; in assay [3], -9.1%; in assay [4], 23.9%; in assay [5] it was 8.1%; in assay [6], 13%.
In the case of `CC[N+]1(CC)CC[N+](CC)(CC)CC1` (tested in a mixture with another compound), the growth inhibition in assay [1] is 6.1%; in assay [2], -28.8%; in assay [3] it was 4.85%; in assay [4], 0.45%; in assay [5], -0.95%; in assay [6], 29.1%.
As for `COc1ccc2c(c1)CCC1C2CCC2(C)C1CCC21CCNP(=O)(N(CCCl)CCCl)O1` (stereo unspecified), the growth inhibition in assay [1] was 72% (active); in assay [2], 31.4%; in assay [3], 72.2% (active); in assay [4] it was 23.3%; in assay [5] it was 22.4%; in assay [6] it was 38.7%.
`COC(=O)C(Cl)Cl`: the growth inhibition in assay [1] was 9.2%; in assay [2], -17.1%; in assay [3] it was -1.85%; in assay [4], -47.9%; in assay [5] it was -5.6%; in assay [6], 14.1%.
Consider `N#CC(C#N)=C(C#N)C#N`, for which the growth inhibition in assay [1] was 14.1%; in assay [2] it was 4.6%; in assay [3] it was 1.9%; in assay [4] it was -25.9%; in assay [5], 0.05%; in assay [6] it was 6.25%.
Take `CC1(C)CN=C(Nc2ccc(Cl)cc2)S1`: the growth inhibition in assay [1] was 13.9%; in assay [2], 1.45%; in assay [3] it was -12.1%; in assay [4], 13.5%; in assay [5] it was -10.7%; in assay [6], -31.2%.
On to `SCc1ccccc1.[Cu+2]`, for which the growth inhibition was -1.4% in assay [1]; -15.9% in assay [2]; -0.45% in assay [3]; -35.1% in assay [4]; -50.7% in assay [5]; -2.75% in assay [6].
With `Cc1ccc(S(=O)(=O)OC2CN3CCC2CC3)cc1` (stereo unspecified), the growth inhibition in assay [1] was 62.4%; in assay [2], -2.95%; in assay [3] it was 42.7%; in assay [4] it was 26.8%; in assay [5] it was 38.4%; in assay [6], 51.5%.
With `[Au].[NH-]CC[NH-].[NH-]CC[NH-]`, the growth inhibition in assay [1] is 9.45%; in assay [2], -5.5%; in assay [3] it was -17.4%; in assay [4], -7.05%; in assay [5], -0.55%; in assay [6] it was -12.5%.
As for `CCOC(=O)c1cc2c(cn1)[nH]c1ccccc12`, the growth inhibition in assay [1] was 41.2%; in assay [2], 34.2%; in assay [3], 43.4%; in assay [4] it was 0%; in assay [5] it was 26.9%; in assay [6], 16.8%.
In the case of `O=c1[nH]c(=O)n(Cl)c(=O)n1Cl`, the growth inhibition in assay [1] is 16.4%; in assay [2], 23.1%; in assay [3] it was 14.2%; in assay [4] it was 6.2%; in assay [5] it was 31%; in assay [6], 21.9%.
As to `COC(=O)C1C(=O)NC2(C)CC1c1ccccc1O2` (stereo unspecified), the growth inhibition in assay [1] was -28%; in assay [2], -11.7%; in assay [3] it was -30.8%; in assay [4], 8%; in assay [5] it was -12.5%; in assay [6], -1.45%.
As to `COc1ccc(S(=O)(=O)F)cc1N`, the growth inhibition in assay [1] is -18.6%; in assay [2], -32.5%; in assay [3] it was -21.6%; in assay [4], 4.35%; in assay [5], -14.3%; in assay [6], -22.4%.
